The results in this text go back to PubChem BioAssay.

Test [1] has as its system Wnt5a (protein binding on small-molecule microarray). The experiment in a line: Wnt5a binders on small-molecule microarray, primary screen, biophysical, 635/667 nm fluorescence (AID 1142).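 Note: fluorescence read at 667 nm with signal to noise per printed feature.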 Conditions: 635 nm fluorescence, higher = more signal.
The nature of test [2]: cell viability in Huh7 cells, primary screen, cytotoxicity control for HCV replication inhibitor project, CellTiter-Glo luminescence, basal, 48 h (AID 1143).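 Note: Huh7 hepatoma cells carrying a hepatitis C replication reporter with no stimulus; test concentration not given here.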 The note with it: Huh7 HCV replicon, higher = more signal, called active from +8 up or from −8 down.
A short description of test [3]: P. aeruginosa biofilm formation inhibitors, primary screen, PAO1 strain, BacTiter-Glo luminescence, LB-PBS (AID 1144). The note with it: 12 h, higher = more signal.
A short description of test [4]: CREB reporter modulators without forskolin, primary screen, cell-based, PC12, CRE-LacZ reporter, unstimulated (AID 1145). Conditions: no forskolin, luminescence, 4.5 h, higher = more signal, called active from +8 up or from −8 down.
A short description of test [5]: CREB reporter modulators under forskolin, primary screen, cell-based, PC12, CRE-LacZ reporter, forskolin-stimulated (AID 1146).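 Note: PC12 cells with 6xCRE LacZ reporter stimulated by forskolin 10 µM; beta-galactosidase reporter signal reflecting CREB driven transcription.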 Conditions: luminescence, 4.5 h, higher = more signal, called active from +8 up or from −8 down.
In test [6] the target is Streptavidin (Streptomyces avidinii) (UniProt P22629). The experiment in a line: streptavidin binders on small-molecule microarray, primary screen, artefact control for SMM compound annotation, biophysical, 635/667 nm fluorescence (AID 1147).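 Note: signal reflects streptavidin binding to arrayed compounds as a control protein.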 The note with it: streptavidin binding, higher = more signal.
Test [7] is described as follows: small-molecule binders of probe aInhba, primary screen, biochemical, small-molecule microarray, 635/667 nm fluorescence (AID 1148).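 Note: score merges 667nm spot fluorescence with signal-to-noise for antibody binding to printed compounds.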 The note with it: higher = more signal.
Test [8] has as its target Torsin-1A (Homo sapiens) (UniProt O14656). Description: torsin A binders from cell lysate, primary screen, small-molecule microarray, wild-type, 635/667 nm (AID 1149). Conditions: COS7 hTOR1A-WT lysate, 635 nm fluorescence, higher = more signal.
Test [9] has the same target. The experiment in a line: small-molecule binders of mutant TOR1A in lysate, primary screen, cell lysate, small-molecule microarray, COS7 lysate, 635/667 nm fluorescence (AID 1150).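 Note: score pools 667 nm emission and signal to noise measuring lysate protein binding.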 The note with it: COS7 hTOR1A mutant lysate, 635 nm fluorescence, higher = more signal.
For test [10], the system named is Sonic hedgehog protein (Shh). The experiment in a line: small-molecule binders of Shh protein, primary screen, biochemical, small-molecule microarray, 635/667 nm fluorescence (AID 1151).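 Note: Shh protein binding to compounds spotted on small-molecule microarray slides; score combines spot fluorescence intensity with signal-to-noise across triplicate slides.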 The note with it: small-molecule microarray binding, 635 nm fluorescence; higher = more signal.

Molecules are shown by their SMILES. Active and inactive are the calls of the source. Unless noted, the rule behind the calls is not given here.

Sequence of Streptavidin (Streptomyces avidinii) (P22629 whole entry, looked up): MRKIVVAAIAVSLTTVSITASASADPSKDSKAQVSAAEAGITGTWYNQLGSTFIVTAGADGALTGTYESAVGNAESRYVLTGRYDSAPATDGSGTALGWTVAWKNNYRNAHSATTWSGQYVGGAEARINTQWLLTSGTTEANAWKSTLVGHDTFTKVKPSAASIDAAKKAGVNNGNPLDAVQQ
Sequence of Torsin-1A (Homo sapiens) (O14656 whole entry, looked up): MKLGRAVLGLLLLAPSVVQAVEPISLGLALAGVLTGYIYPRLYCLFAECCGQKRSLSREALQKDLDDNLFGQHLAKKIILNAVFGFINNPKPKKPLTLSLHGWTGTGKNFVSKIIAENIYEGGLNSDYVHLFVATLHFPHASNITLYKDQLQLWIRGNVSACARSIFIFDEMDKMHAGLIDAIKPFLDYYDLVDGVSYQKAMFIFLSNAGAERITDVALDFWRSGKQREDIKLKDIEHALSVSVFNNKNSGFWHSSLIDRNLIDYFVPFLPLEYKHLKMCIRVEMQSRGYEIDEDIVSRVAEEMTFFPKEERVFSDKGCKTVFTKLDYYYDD

In the case of `COC(=O)[C@@]1(Cc2ccccc2)[C@H]2c3cc(C(=O)N4CCCC4)n(CCN4CNCC4=O)c3C[C@H]2CN1C(=O)c1ccccc1`, the composite z-score in test [1] was -0.042; in test [6], 2.04; in test [7] it was 0.202; in the test with Torsin-1A (Homo sapiens) [8] it was -0.0625; in the test with Torsin-1A (Homo sapiens) [9], 1.02; in [10] it was -0.535. For the same compound, the z-score is -0.119 (inactive) in test [2], 0.351 (inactive) in test [3], -0.182 (inactive) in test [4] and -0.768 (inactive) in test [5].

`COCCOC(=O)N1C(=O)[C@@]2(c3cc(C#CC4=CCCCC4)ccc31)[C@H](C(=O)NC[C@H](O)c1ccccc1)[C@H]1C(=O)O[C@H](c3ccccc3)[C@H](c3ccccc3)N1[C@@H]2c1ccc(OCCO)cc1`: the composite z-score in [1] amounted to 0.374; in test [6] it was 0.855; in test [7], 0.0446; in the test with Torsin-1A (Homo sapiens) [8], 0.481; with Torsin-1A (Homo sapiens) [9] it was 0.0642; in test [10], 2.05. Further, the z-score in test [2] is -2.96 (inactive); in test [3], 0.329 (inactive); in test [4] it was 0.0776 (inactive); in [5], 1.2 (inactive).

With `CN(C)c1ccc(C(O)C2C=CC3C(=O)NC(=O)C3N2Nc2ccc(Cl)cc2Cl)cc1` (centres undefined), the composite z-score in [1] was -0.0936; in test [6], 0.437; in [7], 0.13; with Torsin-1A (Homo sapiens) [8], -0.0205; with Torsin-1A (Homo sapiens) [9], 0.776; in [10], -0.214. Also, the z-score is 0.126 (inactive) in [2], -1.03 (inactive) in test [3], 0.629 (inactive) in test [4] and 0.628 (inactive) in test [5].

Take `CCOC(=O)C1=C[C@@H](c2ccccc2)N(S(=O)(=O)c2ccc(C)cc2)[C@H]1c1ccc(F)cc1`: the composite z-score in [1] was found to be 0.0679; in [6], 0.95; in test [7], 0.225; with Torsin-1A (Homo sapiens) [8], 0.347; with Torsin-1A (Homo sapiens) [9] it was 0.431; in test [10], 0.488. In addition, the z-score in test [2] was -3.77 (inactive); in test [3], 0.449 (inactive); in test [4], -0.826 (inactive); in [5] it was -0.552 (inactive).

Regarding `O=C1C2C=CC(C(O)c3ccccc3)N(n3cnnc3)C2C(=O)N1Cc1ccccc1` (centres undefined), the composite z-score in test [1] is 0.068; in [6], 0.266; in test [7], 0.241; with Torsin-1A (Homo sapiens) [8] it was 0.148; with Torsin-1A (Homo sapiens) [9] it was -0.457; in test [10], -0.189. In addition, the z-score in test [2] was 0.455 (inactive); in test [3], -1.43 (inactive); in [4], 0.822 (inactive); in test [5], -0.5 (inactive).

In the case of `COc1ccc([Si](C)(C)[C@@H]2[C@@H](CC(=O)N(CCO)Cc3ccccc3)O[C@]3(C(=O)N(Cc4cccc(N5CCC5=O)c4)c4ccccc43)[C@H]2C)cc1`, the composite z-score in test [1] was 0.0348; in test [6], -0.287; in [7], 0.0301; with Torsin-1A (Homo sapiens) [8] it was 0.0525; in the test with Torsin-1A (Homo sapiens) [9] it was -0.009; in test [10], 1.81. Also, the z-score in test [2] is -5.72 (inactive); in [3], 0.765 (inactive); in [4], 0.236 (inactive); in test [5], 0.398 (inactive).

With `COc1ccc(CCN2C(=O)[C@@]3(c4ccc([N+](=O)[O-])cc4)CC(=O)N(CC45CC6CC(CC(C6)C4)C5)[C@@H]3c3ccc(CO)cc32)cc1`, the composite z-score in test [1] was -0.209; in [6] it was -0.168; in test [7], 0.333; with Torsin-1A (Homo sapiens) [8] it was 0.16; with Torsin-1A (Homo sapiens) [9] it was 0.335; in test [10], 0.483. In addition, the z-score in [2] is -0.252 (inactive); in [3], 0.655 (inactive); in [4], 0.155 (inactive); in test [5], -0.036 (inactive).

Turning to `O=C1C2C=CC(C(O)C#Cc3ccccc3)N(Nc3ccccc3)C2C(=O)N1c1ccccc1` (centres undefined), the composite z-score in [1] is 0.0509; in [6] it was 0.464; in test [7] it was 0.0659; in the test with Torsin-1A (Homo sapiens) [8], 0.795; in the test with Torsin-1A (Homo sapiens) [9], -0.0627; in test [10] it was -0.0028. Also, the z-score in test [2] is 0.842 (inactive); in test [3], -0.2 (inactive); in test [4], 0.24 (inactive); in [5], 0.0728 (inactive).

Regarding `N#Cc1ccc(NN2C(C(O)CCc3ccccc3)C=CC3C(=O)N(c4ccccc4)C(=O)C32)cc1` (centres undefined), the composite z-score is 0.135 in test [1]; 0.79 in [6]; 0.194 in [7]; -0.0047 in the test with Torsin-1A (Homo sapiens) [8]; 0.985 in the test with Torsin-1A (Homo sapiens) [9]; -0.0548 in test [10]. Besides, the z-score in [2] was -0.843 (inactive); in [3], -1.07 (inactive); in test [4], -0.905 (inactive); in [5], -0.259 (inactive).

Consider `Cc1cc(C)c(C(O)C2C=CC3C(=O)N(C)C(=O)C3N2N2CCCCC2)c(C)c1` (centres undefined), for which the composite z-score came to 0.423 in [1]; 1.4 in [6]; 0.233 in test [7]; 0.0592 with Torsin-1A (Homo sapiens) [8]; 0.251 with Torsin-1A (Homo sapiens) [9]; 0.375 in test [10]. Moreover, the z-score is 1.09 (inactive) in test [2], -0.276 (inactive) in [3], -0.14 (inactive) in [4] and 0.56 (inactive) in test [5].

In the case of `C=C(C(=O)CC[C@H](OC(=O)c1ccccc1-c1ccccc1C(=O)O)c1ccc(CO)o1)C(C)C`, the composite z-score was 0.416 in [1]; 0.194 in [6]; -0.0933 in [7]; 0.427 in the test with Torsin-1A (Homo sapiens) [8]; 0.669 with Torsin-1A (Homo sapiens) [9]; 1.71 in test [10]. Moreover, the z-score in [2] was 0.559 (inactive); in [3], -1.11 (inactive); in test [4], 0.406 (inactive); in [5], 2.42 (inactive).

As to `C=CCN1C(=O)[C@@]2(Cc3ccccc3)N=C(c3ccc(OCCCO)cc3)O[C@H]2c2ccccc21`, the composite z-score in test [1] was determined as 0.358; in test [6], 0.653; in test [7], 0.346; with Torsin-1A (Homo sapiens) [8], 0.238; with Torsin-1A (Homo sapiens) [9], 1.56; in test [10], 1.28. The z-score in test [2] is -1.81 (inactive); in test [3], 0.294 (inactive); in [4] it was 1.07 (inactive); in [5] it was -0.984 (inactive).

Take `Cc1ccc(S[C@]2(C(=O)O)CC(=O)N(Cc3ccccc3)[C@@H]2c2ccc(CO)cc2)cc1`: the composite z-score is 0.0167 in [1]; -0.185 in [6]; -0.154 in test [7]; 0.0253 in the test with Torsin-1A (Homo sapiens) [8]; 0.12 in the test with Torsin-1A (Homo sapiens) [9]; 0.0306 in test [10]. Further, the figures for the z-score in test [2], in [4] and in test [5] were -1.22 (inactive), -0.412 (inactive) and -0.84 (inactive), respectively.
